The text below walks through data of ChEMBL document CHEMBL2218924, “A broad activity screen in support of a chemogenomic map for kinase signalling research and drug discovery” (Biochem J, 2013).

SMILES strings stand for the structures.

For assay [1], the target named is T1, cGMP-dependent protein kinase 1 (Homo sapiens) (UniProt Q13976).
T1 sequence (whole entry): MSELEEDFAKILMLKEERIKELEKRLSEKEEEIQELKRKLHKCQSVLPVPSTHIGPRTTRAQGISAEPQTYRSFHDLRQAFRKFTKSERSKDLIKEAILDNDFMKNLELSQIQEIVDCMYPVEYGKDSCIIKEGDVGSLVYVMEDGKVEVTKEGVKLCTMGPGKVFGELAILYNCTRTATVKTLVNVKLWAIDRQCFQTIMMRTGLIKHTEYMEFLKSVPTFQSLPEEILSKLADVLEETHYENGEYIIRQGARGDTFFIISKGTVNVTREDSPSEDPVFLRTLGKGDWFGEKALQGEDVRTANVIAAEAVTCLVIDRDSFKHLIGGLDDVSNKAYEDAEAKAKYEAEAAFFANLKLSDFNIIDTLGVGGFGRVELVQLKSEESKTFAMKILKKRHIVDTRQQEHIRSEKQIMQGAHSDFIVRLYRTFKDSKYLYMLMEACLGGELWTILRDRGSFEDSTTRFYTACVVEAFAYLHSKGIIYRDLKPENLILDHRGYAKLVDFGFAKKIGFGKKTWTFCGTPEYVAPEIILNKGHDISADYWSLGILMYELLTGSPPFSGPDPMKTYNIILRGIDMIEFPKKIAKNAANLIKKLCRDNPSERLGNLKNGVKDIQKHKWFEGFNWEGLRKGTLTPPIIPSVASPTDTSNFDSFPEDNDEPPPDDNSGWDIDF
Particulars: at 1 µM.

The target of assay [2] is T1, cGMP-dependent protein kinase 1 (Homo sapiens). The settings on record: at 10 µM.
For assay [3] the target is unchanged. Particulars: at 1 µM. This is another data set of the same source.
For assay [4] the target is unchanged. The settings on record: at 10 µM. This is another data set of the same source.
Assay [5] has as its target Serine/threonine-protein kinase N2 (Homo sapiens) (UniProt Q16513). The settings on record: at 1 µM.
Assay [6] shares this target. The settings on record: at 10 µM.
The target of assay [7] is Serine/threonine-protein kinase pim-2 (Homo sapiens) (UniProt Q9P1W9). The settings on record: at 1 µM.
Sequence of Serine/threonine-protein kinase pim-2 (Homo sapiens) (Q9P1W9 whole entry, looked up): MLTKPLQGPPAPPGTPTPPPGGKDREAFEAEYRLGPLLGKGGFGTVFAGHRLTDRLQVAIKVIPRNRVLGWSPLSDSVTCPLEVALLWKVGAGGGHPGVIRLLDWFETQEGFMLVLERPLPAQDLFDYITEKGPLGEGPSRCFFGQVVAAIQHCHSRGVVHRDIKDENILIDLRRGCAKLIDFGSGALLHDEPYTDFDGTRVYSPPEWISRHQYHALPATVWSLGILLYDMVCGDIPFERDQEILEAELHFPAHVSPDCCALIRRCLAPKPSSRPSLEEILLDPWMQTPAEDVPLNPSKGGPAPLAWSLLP
Assay [8] has the same target. The settings on record: at 10 µM.
Assay [9] addresses T2, MAP kinase-activated protein kinase 5 (Homo sapiens) (UniProt Q8IW41).
T2 sequence (whole entry): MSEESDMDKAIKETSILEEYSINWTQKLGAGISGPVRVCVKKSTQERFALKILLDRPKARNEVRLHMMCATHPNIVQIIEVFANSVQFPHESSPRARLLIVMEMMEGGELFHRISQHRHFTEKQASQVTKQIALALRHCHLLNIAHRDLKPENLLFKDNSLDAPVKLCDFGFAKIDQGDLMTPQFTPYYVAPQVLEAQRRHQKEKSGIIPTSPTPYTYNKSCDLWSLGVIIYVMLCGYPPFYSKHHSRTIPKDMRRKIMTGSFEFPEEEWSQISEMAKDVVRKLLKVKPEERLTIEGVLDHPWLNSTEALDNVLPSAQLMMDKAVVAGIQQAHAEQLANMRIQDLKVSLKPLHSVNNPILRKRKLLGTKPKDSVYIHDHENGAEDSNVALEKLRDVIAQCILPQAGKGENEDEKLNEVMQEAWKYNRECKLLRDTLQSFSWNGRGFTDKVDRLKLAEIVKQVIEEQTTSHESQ
Particulars: at 1 µM.

Assay [10] concerns the target T2, MAP kinase-activated protein kinase 5 (Homo sapiens). The settings on record: at 10 µM.
Assay [11] concerns the target Tyrosine-protein kinase FRK (Homo sapiens) (UniProt P42685). The settings on record: at 1 µM.
The target is the same in assay [12]. Particulars: at 10 µM.
Assay [13] concerns the target Serine/threonine-protein kinase pim-1 (Homo sapiens) (UniProt P11309). The settings on record: at 1 µM.
Assay [14] has the same target. The settings on record: at 10 µM.
The target of assay [15] is Serine/threonine-protein kinase pim-3 (Homo sapiens) (UniProt Q86V86). The settings on record: at 10 µM.
For assay [16] the target is unchanged. The settings on record: at 1 µM.
Assay [17] addresses Serine/threonine-protein kinase PLK1 (Homo sapiens) (UniProt P53350). Particulars: at 1 µM.
The target is the same in assay [18]. Particulars: at 10 µM.
Assay [19] concerns the target T3, Phosphorylase b kinase gamma catalytic chain, liver/testis isoform (Homo sapiens) (UniProt P15735).
T3 sequence (whole entry): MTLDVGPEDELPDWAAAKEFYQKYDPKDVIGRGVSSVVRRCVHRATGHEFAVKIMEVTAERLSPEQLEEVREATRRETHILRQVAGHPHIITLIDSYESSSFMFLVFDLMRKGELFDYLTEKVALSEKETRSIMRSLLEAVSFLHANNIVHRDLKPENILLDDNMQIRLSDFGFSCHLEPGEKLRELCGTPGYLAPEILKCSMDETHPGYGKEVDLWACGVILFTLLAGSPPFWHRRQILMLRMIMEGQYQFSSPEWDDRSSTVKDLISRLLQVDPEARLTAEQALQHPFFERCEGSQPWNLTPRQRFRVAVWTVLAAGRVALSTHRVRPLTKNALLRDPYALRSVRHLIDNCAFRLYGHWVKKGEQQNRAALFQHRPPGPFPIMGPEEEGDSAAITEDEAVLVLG
Particulars: at 1 µM.

The target of assay [20] is T3, Phosphorylase b kinase gamma catalytic chain, liver/testis isoform (Homo sapiens). The settings on record: at 10 µM.

Sequence of Serine/threonine-protein kinase PLK1 (Homo sapiens) (P53350 whole entry): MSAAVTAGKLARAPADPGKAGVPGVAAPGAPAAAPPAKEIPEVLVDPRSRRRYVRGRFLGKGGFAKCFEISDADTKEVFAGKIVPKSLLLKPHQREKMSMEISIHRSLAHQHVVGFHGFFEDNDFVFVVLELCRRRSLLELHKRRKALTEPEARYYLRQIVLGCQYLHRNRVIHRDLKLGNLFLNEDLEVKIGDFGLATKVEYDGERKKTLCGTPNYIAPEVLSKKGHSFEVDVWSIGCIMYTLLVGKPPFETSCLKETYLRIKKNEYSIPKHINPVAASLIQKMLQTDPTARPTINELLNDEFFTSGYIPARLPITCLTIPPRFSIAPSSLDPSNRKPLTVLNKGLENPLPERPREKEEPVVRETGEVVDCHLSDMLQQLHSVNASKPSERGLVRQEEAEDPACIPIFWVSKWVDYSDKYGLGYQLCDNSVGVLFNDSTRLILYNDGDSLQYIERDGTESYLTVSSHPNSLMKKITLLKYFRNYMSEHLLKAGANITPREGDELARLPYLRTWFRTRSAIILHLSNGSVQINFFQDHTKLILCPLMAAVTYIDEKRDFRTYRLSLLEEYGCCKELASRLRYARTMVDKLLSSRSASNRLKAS
Sequence of Serine/threonine-protein kinase pim-1 (Homo sapiens) (P11309 whole entry, looked up): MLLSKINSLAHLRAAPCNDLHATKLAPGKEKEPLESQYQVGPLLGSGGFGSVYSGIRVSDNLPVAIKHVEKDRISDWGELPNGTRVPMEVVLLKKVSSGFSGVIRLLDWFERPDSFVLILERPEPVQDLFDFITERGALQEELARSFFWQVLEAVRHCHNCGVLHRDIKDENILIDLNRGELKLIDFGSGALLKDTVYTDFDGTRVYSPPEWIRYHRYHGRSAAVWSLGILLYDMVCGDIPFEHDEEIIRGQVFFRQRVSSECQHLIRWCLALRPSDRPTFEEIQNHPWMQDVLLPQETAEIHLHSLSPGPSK
Sequence of Serine/threonine-protein kinase N2 (Homo sapiens) (Q16513 whole entry, looked up): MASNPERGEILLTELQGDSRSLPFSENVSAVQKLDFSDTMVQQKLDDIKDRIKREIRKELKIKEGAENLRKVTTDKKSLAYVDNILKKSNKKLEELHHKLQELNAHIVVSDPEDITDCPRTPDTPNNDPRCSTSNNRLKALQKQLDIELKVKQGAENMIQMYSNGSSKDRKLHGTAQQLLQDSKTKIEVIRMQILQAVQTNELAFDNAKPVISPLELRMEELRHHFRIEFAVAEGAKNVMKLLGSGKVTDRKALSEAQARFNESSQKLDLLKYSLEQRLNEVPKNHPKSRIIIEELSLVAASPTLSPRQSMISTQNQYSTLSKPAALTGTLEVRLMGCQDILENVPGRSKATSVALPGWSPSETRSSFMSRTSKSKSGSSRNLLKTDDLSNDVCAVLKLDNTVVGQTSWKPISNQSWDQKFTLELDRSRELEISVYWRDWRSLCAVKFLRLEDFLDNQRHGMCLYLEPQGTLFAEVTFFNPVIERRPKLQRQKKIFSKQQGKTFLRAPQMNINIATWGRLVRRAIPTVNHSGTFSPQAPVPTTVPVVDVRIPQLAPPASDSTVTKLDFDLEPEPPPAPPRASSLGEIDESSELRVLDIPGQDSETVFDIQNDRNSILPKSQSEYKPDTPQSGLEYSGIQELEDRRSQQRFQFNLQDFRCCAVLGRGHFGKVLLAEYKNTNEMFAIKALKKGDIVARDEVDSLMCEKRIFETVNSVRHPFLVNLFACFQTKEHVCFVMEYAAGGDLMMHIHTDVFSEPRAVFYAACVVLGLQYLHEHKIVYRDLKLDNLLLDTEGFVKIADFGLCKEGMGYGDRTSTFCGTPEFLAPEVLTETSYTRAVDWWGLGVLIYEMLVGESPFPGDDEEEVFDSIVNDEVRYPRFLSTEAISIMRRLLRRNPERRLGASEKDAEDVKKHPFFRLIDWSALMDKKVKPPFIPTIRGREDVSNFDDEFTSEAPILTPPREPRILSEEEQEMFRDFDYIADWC
Sequence of Tyrosine-protein kinase FRK (Homo sapiens) (P42685 whole entry): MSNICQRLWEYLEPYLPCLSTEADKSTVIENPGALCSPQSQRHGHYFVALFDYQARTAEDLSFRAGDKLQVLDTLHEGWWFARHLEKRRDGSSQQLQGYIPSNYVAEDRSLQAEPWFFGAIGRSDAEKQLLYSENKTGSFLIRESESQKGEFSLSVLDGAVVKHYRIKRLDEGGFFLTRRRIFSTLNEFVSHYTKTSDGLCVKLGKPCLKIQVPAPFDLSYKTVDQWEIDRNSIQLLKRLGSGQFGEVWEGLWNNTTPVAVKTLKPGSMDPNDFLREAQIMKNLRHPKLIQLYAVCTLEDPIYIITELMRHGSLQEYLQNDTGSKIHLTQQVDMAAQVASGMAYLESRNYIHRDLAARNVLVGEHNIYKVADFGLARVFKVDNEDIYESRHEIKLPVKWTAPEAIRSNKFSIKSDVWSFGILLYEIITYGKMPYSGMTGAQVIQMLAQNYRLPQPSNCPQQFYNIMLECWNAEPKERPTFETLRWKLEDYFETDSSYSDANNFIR

In the case of `O=S(=O)(NCCNC/C=C/c1ccc(Br)cc1)c1cccc2cnccc12`, the residual activity worked out at 4% in [1]; 4% in assay [2]; 4% in assay [3]; 4% in assay [4]; 26% in assay [5]; 4% in assay [6]. Besides, the residual activity in assay [7] amounted to 139%; in assay [8], 132%.
Take `O=C1NC(=O)C(c2c[nH]c3ccccc23)=C1c1c[nH]c2ccccc12`: the residual activity worked out at 43% in assay [2]; 83% in assay [3]; 28% in [4]; 98% in assay [9]; 48% in assay [10]; 81% in assay [5]. In addition, the residual activity in assay [6] is 37%; in [11], 80%; in assay [12], 41%; in assay [13] it was 12%; in assay [14], 0%; in [7] it was 23%. For the same compound, the residual activity in assay [8] came to 8%; in assay [15], 73%.
On to `Nc1n[nH]c2nc3ccccc3nc12`, for which the residual activity in assay [2] is 88%; in [4], 59%; in [9] it was 95%; in assay [6] it was 74%; in assay [11], 98%; in assay [12], 92%. For the same compound, the residual activity worked out at 124% in assay [13]; 87% in [14]; 130% in [7]; 93% in [8]; 95% in assay [16]; 86% in assay [15]. In addition, the values for the residual activity in assay [17] and in assay [18] were 91% and 78%, respectively.
As for `O=C1C(Cl)=C(N2C(=O)CCC2=O)C(=O)c2ccccc21`, the residual activity in [1] was found to be 95%; in assay [2] it was 96%; in [3], 101%; in assay [4], 88%; in assay [10] it was 98%; in assay [5] it was 86%. The residual activity in [6] came out at 79%; in assay [11] it was 88%; in assay [12] it was 96%; in assay [13], 84%; in [14], 82%; in assay [7] it was 131%. The residual activity is 99% in assay [8]; 84% in assay [16]; 84% in [15]; 74% in assay [17]; 85% in [18].
Regarding `CC(C)(C)n1nc(Cc2cccc3ccccc23)c2c(N)ncnc21`, the residual activity in [1] was 109%; in assay [2], 97%; in [3] it was 86%; in assay [4], 95%; in assay [9], 75%; in [10], 33%. Also, the residual activity was found to be 26% in assay [11]; 0% in assay [12]; 98% in assay [19]; 109% in assay [20]; 77% in assay [13]; 106% in [14]. In addition, the residual activity in [7] amounted to 114%; in assay [16], 96%; in assay [15] it was 95%; in [17], 99%; in assay [18], 75%.
Consider `O=C1Cc2c([nH]c3ccc(Br)cc23)-c2ccccc2N1`, for which the residual activity was 98% in assay [1]; 97% in assay [2]; 83% in assay [3]; 74% in assay [4]; 97% in assay [9]; 70% in assay [10]. In addition, the residual activity in assay [5] came to 60%; in [6], 26%; in assay [11], 68%; in assay [12], 40%; in assay [19] it was 120%; in [20], 89%. For the same compound, the residual activity in [13] came out at 75%; in [14], 56%; in [7] it was 100%; in [8] it was 79%; in assay [16], 83%; in assay [15], 79%. Further, the residual activity in [17] was 76%; in assay [18] it was 75%.
Consider `O=c1cc(N2CCOCC2)oc2c1ccc1ccccc12`, for which the residual activity in [3] came out at 91%; in [4], 99%; in assay [9], 28%; in [10], 42%; in [5] it was 101%; in assay [6], 98%. Besides, the residual activity amounted to 90% in assay [12]; 90% in assay [19]; 89% in assay [20]; 55% in assay [13]; 13% in [14]; 87% in assay [7]. Besides, the residual activity amounted to 45% in [8]; 92% in assay [16]; 55% in assay [15]; 56% in assay [17]; 11% in assay [18].
With `O=S(=O)(c1cccc2cnccc12)N1CCCNCC1`, the residual activity in assay [1] was found to be 57%; in assay [2], 17%; in assay [3] it was 68%; in assay [4] it was 15%; in assay [5], 56%; in assay [6] it was 10%. Also, the residual activity in assay [7] is 138%.
Regarding `CN(C)S(=O)(=O)c1ccc2c(c1)/C(=C/c1cc3c([nH]1)CCCC3)C(=O)N2`, the residual activity in assay [1] was 99%; in assay [3], 89%; in assay [4], 80%; in [5] it was 95%; in assay [6], 82%; in assay [11], 54%. The residual activity in [12] came to 48%; in assay [19], 48%; in assay [20], 46%; in assay [14], 86%; in assay [7], 123%; in [8] it was 121%. Moreover, the residual activity in [16] came to 93%; in [15], 94%; in [17], 96%; in assay [18] it was 95%.
With `COc1cc2nccc(Oc3ccc(NC(=S)NC(=O)c4ccccc4C)cc3)c2cc1OC`, the residual activity in assay [1] is 97%; in assay [2], 97%; in [3], 69%; in [4] it was 66%; in assay [9] it was 70%; in assay [10], 79%. The residual activity amounted to 90% in [5]; 88% in assay [6]; 6% in assay [11]; 1% in assay [12]; 61% in assay [19]; 45% in assay [20]. In addition, the residual activity in assay [13] was 102%; in assay [14], 99%; in assay [7] it was 97%; in assay [16], 89%; in assay [15] it was 87%; in assay [17], 83%. For the same compound, in [18], the residual activity was 65%.
Regarding `O=C(NC(NC(=S)Nc1ccc(F)c([N+](=O)[O-])c1)C(Cl)(Cl)Cl)C(c1ccccc1)c1ccccc1` (stereo not given), the residual activity was 96% in assay [1]; 92% in [2]; 97% in assay [3]; 73% in assay [4]; 87% in [9]; 49% in assay [10]. Also, the residual activity turned out to be 94% in assay [5]; 102% in [6]; 71% in assay [11]; 47% in assay [12]; 90% in assay [20]; 102% in [13]. In addition, the residual activity in [14] worked out at 67%; in assay [7], 90%; in assay [8], 70%; in assay [17] it was 102%; in assay [18], 98%.
Consider `COc1ccc(-c2cnc3c(-c4ccsc4)cnn3c2)cc1`, for which the residual activity in [1] stood at 88%; in assay [2] it was 90%; in assay [3], 99%; in assay [4] it was 99%; in [9], 93%; in assay [10], 84%. In addition, the residual activity in [5] was found to be 95%; in [6], 130%; in [13] it was 76%; in assay [14] it was 70%; in assay [17], 95%; in assay [18] it was 71%.
On to `Cc1cc(C)c(/C=C2\C(=O)Nc3ccccc32)[nH]1`, for which the residual activity was determined as 104% in assay [1]; 103% in assay [2]; 78% in assay [4]; 78% in assay [9]; 100% in [16]; 101% in assay [15]. Also, the residual activity in assay [18] was 76%.
